Assay outcomes (PubChem BioAssay)
G9a inh: inhibitors of human histone lysine methyltransferase G9a | Potency, µM (highest dose often 102 µM), inactives show top-dose activity, negative = inhibition, hits mostly inhibitors | AID 504332 | G9a H3K9 monomethylation, AlphaScreen, 2 h | hit rate 8.8% among 350,000; note: % is set by controls: 0 for no effect and ±100 for the full control effect; nearly all actives have a fitted effect of over 75% in size
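Chemiluminescent proximity detection of H3K9 monomethylation, read after 10 min bead incubation in the dark. Reaction: 20 nM G9a, 500 nM biotin-H3K9 peptide, 20 uM SAM cofactor, 2 h, room temperature, following 15 min enzyme-compound preincubation.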
L3MBTL1 block: inhibitors of human L3MBTL1. Q9Y468. AlphaScreen L3MBTL1–H3K9me1 peptide binding. Potency, µM (doses to about 57.1 µM), inactives show at the highest dose activity, negative = inhibition, usual class: inhibitors. hit rate 0.66% among 230,000. AID 485360; note: % is set by controls: 0 for no effect and ±100 for the full control effect; nearly all actives have a fitted effect of over 60% in size
Target sequence (Q9Y468 whole entry, looked up): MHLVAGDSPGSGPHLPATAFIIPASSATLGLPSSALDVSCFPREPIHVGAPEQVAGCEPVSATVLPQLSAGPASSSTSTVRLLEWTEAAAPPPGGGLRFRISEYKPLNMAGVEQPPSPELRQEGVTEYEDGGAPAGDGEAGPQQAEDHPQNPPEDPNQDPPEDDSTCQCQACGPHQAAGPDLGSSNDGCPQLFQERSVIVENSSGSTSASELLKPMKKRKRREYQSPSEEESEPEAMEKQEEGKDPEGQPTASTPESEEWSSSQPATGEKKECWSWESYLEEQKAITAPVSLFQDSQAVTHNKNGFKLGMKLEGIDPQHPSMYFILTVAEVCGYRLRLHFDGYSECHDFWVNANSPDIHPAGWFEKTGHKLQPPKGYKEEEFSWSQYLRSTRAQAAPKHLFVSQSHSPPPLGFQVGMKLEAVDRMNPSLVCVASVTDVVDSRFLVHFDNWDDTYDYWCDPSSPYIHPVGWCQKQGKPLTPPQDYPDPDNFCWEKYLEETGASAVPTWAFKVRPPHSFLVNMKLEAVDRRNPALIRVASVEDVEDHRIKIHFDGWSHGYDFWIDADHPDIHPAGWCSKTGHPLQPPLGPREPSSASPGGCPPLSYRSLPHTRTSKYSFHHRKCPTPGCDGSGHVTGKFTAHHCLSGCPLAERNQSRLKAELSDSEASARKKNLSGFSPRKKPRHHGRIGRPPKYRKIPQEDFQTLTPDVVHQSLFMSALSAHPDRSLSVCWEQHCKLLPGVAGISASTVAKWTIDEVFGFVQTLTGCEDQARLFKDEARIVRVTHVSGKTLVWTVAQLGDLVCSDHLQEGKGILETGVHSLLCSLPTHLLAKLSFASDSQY
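L3MBTL1 50 nM + b-AHA-H3(1-15)K9me1 75 nM, 30 min RT; compound added, 30 min RT; streptavidin donor/Ni-chelate acceptor beads 10 ug/mL each final, 30 min RT dark; AlphaScreen read.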
Sfp PPTase inh: Sfp phosphopantetheinyl transferase inhibition; Q9F4F7; Biochemical Sfp PPTase activity, qHTS; Potency, µM, inactives show largest response in the series, negative = inhibition, actives largely listed as inhibitors; hit rate 3.5% among 310,000;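 note: the enzyme is Sfp with the accession as filed and its product quenches rhodamine fluorescence; 0% = enzyme reaction without inhibitor and -100% = no enzyme wells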
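Fluorescence-quenching assay with 15 nM Sfp, 5 uM rhodamine-CoA and 12.5 uM BHQ-2-labelled ybbR peptide in pH 7.6 Hepes/MgCl2 buffer. Enzyme was pre-incubated with compound for 15 min at room temperature. Rate was taken from the 30-min fluorescence change (525/598 nm).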
JMJD2A Tudor inh: inhibitors of human JMJD2A Tudor domain; AlphaScreen JMJD2A-Tudor / H3K4me3 peptide binding; O75164; Potency, µM (doses to about 114 µM), without a hit: at the highest dose activity change, negative = inhibition, actives largely listed as inhibitors; hit rate 4.4% among 390,000; AID 504339; note: % is set by controls: 0 for no effect and ±100 for the full control effect; nearly all actives have a fitted effect of over 50% in size
HP1b binding inh: HP1-beta chromodomain-methylated histone interaction inhibition; P83916; Potency, µM (doses to about 114 µM), without a hit: at the highest dose activity change, negative = inhibition, hits mostly inhibitors; hit rate 0.56% among 390,000; AlphaScreen HP1-beta / biotin-H3K9me3 peptide binding; AID 540317; note: nearly all actives have a fitted effect of over 70% in size
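Compound inhibition of the preformed complex between 50 nM HP1-beta and 50 nM biotinylated H3K9me3 peptide was read by AlphaScreen. Buffer was PBS pH 7.4 with 0.01% Tween-20. Incubations ran 30 min at room temperature, with 10 ug/mL donor/acceptor beads.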
BAZ2B block: BAZ2B (human) inhibition; AlphaScreen BAZ2B-H3K14Ac peptide displacement; Potency, µM (doses to about 114 µM), for the others: at the top dose activity change, negative = inhibition, hits mostly inhibitors; hit rate 4.4% among 360,000; AID 504333; note: % is set by controls: 0 for no effect and ±100 for the full control effect; nearly all actives have a fitted effect of over 60% in size
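Protein-peptide AlphaScreen: BAZ2B 50 nM, b-H3K14Ac 50 nM, 1x PBS pH 7.4 + 0.01% Tween-20. Preincubation 30 min RT; cpd 30 min RT (top 110 uM); beads 20 min RT, light-protected.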
* marks the source's active call; other numbers are inactive results; ? = inconclusive; . = no result given; ! = not active in a repeat; [ ] = another dose, or the depositor's remark. This is a sample that favours compounds with a hit; in the whole collection about 12% have one here. Calls come from the whole dose curve; as a rule, active = well fitted curve in the direction sought with a large enough effect; inconclusive = small, poorly fitted or top-dose-only effect, or another doubt; inactive = no such curve, though single readings can be large; an effect the other way counts as inactive or inconclusive. Potency is the fitted concentration of half-maximal effect.

SMILES	G9a inh	L3MBTL1 block	Sfp PPTase inh	JMJD2A Tudor inh	HP1b binding inh	BAZ2B block
COc1ccc(N/C=C(\C#N)c2ccc(OCCCF)cc2)cc1	-12%[12.7 µM]	.	-5%	?	-12%	?
CC(C)C1=CC(=Nc2ccc(S(N)(=O)=O)cc2)C=C(C(C)C)C1=O	.	-8%	5%	56µM*	?	45µM*
COc1ccc(-c2sc3ccccc3c2C#Cc2cncn2C)cc1	.	-20%	.	?	-1%	.
COc1ccc([C@H]2[C@H](C(=O)C(C)(C)C)N3N=Cc4ccccc4C3[C@]23N=C(c2ccccc2)OC3=O)cc1 (stereo partly specified)	.	-7%	-1%	-31%	7%	?
COc1cc(CNCCO)cc(Cl)c1OCc1ccc(Cl)cc1Cl	-40%[59 µM]	-26%	20µM*	?	20%	?
O=C(NCCCN1CCN(c2ccccc2)CC1)c1ccc2nc(CCc3ccccc3)oc2c1	?	.	.	?	-4%[57 µM]	-37%
Cc1cccc(-c2nc(SCCCOc3ccc(Cl)c(C)c3)n3[nH]c(=O)cc3n2)c1	20%[59 µM]	.	.	-8%	27%	-2%
Cc1ccc(NC(=O)c2cc(-c3cccs3)nc3ccccc23)nc1	40µM*	14%	-12%	11%	63%	-18%
COc1ccc(C2=NN(C(=O)CSc3nnc(C)c(=O)n3N)C(c3ccco3)C2)cc1 (stereo unspecified)	?	.	3%	-16%	7%	?
CCOc1ccc(C(=O)c2cn(CC(=O)Nc3ccc4c(c3)OCCO4)c3ccc(F)cc3c2=O)cc1	0%[59 µM]	.	.	-11%	40%	-1%
Cc1ccc(S(=O)(=O)N2CC(O)C[C@H]2C(=O)OCC(=O)Nc2ccc(N3CCCCC3)cc2)cc1C (stereo partly specified)	6.3µM*	?	.	45µM*	?	40µM*
CCOc1ccc(N=Nc2c(=O)[nH]n3c(=O)cc(C)[nH]c23)cc1	?	-10%	2%	56µM*	-22%	50µM*
COC/C=C/C1=CC2=CC(=O)C(C)(OC(=O)c3cnc4ccccc4n3)C(=O)C2=CN1c1ccc(CO)cc1 (stereo unspecified)	.	3.2µM*	56µM*!	.	.	10µM*
COc1ccc(C(=O)Nc2nccs2)cc1	-9%[0.501 µM]	-4%[2.29 µM]	15%	-33%	38%	6%
CCCOc1ccc(CNC(=O)c2cc3ccccn3n2)cc1	9%[59 µM]	.	.	-20%	26%	0%
Cc1cccc(C)c1Nc1c(-c2ccsc2)nc2ccccn12	14µM*	.	.	45µM*	?	?
O=[N+]([O-])c1cccc(-c2nnc3ccc4ccccc4n23)c1	14µM*	-17%	-18%	?	-17%	?
NC(=O)c1cccnc1Oc1ccc(Cl)cc1	.	-6%	-27%	-11%	13%	-20%
O=C(Nc1nc2ccccc2s1)c1ccc(F)cc1	-5%[59 µM]	17%	11%	-6%	34%	?
COc1ccc(C2CC(=O)c3c(O)cc(O)cc3O2)cc1O (stereo unspecified)	.	.	12%	-8%	27%	.
CC(C)CC(=O)NC(=S)Nc1ccc(N2CCOCC2)c(Cl)c1	11µM*	-11%	5%	-6%	22%	-33%
CC(C)(C)c1ccc(Nc2nc(C#N)nc(NC3CCCC3)n2)cc1	.	.	.	-18%	.	.
O=C(CSc1nnc(Nc2ccccc2F)s1)Nc1cccc(S(=O)(=O)N2CCCCC2)c1	3.2µM*	-14%	9%	?	7%	-10%
COc1ccc(C(=O)NCC(c2ccc3c(c2)OCO3)N2CCN(c3ccc(F)cc3)CC2)cc1 (stereo unspecified)	-26%[59 µM]	.	.	?	-7%[57 µM]	-37%
CN(C)c1ccc(/C=N/O)cc1	-51%	.	5%	-15%	7%	-23%
OCCNCc1cccc(-c2ccccc2)c1O	.	.	.	-10%	19%	.
C/C(=N\N=C1\NC(=O)C(CC(=O)O)S1)c1ccccn1 (stereo unspecified)	.	-13%	-10%	?	51%	50µM*
CCOc1ccc(CCNC(c2nnc(-c3ccccc3)o2)c2ccccc2Cl)cc1OCC (stereo unspecified)	43%[59 µM]	.	.	-21%	74%	2%
CCCc1cc2c(-c3ccccc3)cc(=O)oc2cc1OCc1ccc(C(=O)O)o1	45µM*	0%	-29%	-20%[11.4 µM]	?	?
CCc1c2c(nc3cccc(SC)c13)COC2	.	.	-3%	.	.	.
